Laboratory results: PubChem BioAssay AID2685 (National Center for Advancing Translational Sciences (NCATS), 2010)
Hit rate of the full screen: of about 320,000 compounds, about 2,100 (0.66%) were called active. Not shown: some 53% with an inconclusive outcome. The call rests on the fitted dose curve; in most records, active means well fitted inhibition curve with a large enough effect in the signal ratio, with a control signal flat (not every such curve was filed as active); inconclusive means small, poorly fitted or top-dose-only effect, or effect the other way, or a change in a side signal; inactive means flat fitted curve, though single readings scatter; the % refers to the signal ratio. For the sample, actives were picked, then their nearest neighbours and some compounds at random.

assay: qHTS Assay for Lipid Storage Modulators in Drosophila S3 Cells; conditions: BODIPY lipid droplet fluorescence, 18-24 h, cells fed with added oleic acid; cell number change: measured here: cell count max response; series mostly up to 46.1 µM;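 on cell number change: cells counted by Cell Tracker Red CMTPX staining in the red channel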
Outline: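 Drosophila S3 cells got compounds at several concentrations plus oleic acid (400 uM solution). Laser-scanning cytometry with 488 nm excitation read lipid droplets at 500-530 nm and cells at 575-640 nm. Percent activity was relative to 20 uM Triacsin C.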
Potency means the concentration at half of the fitted maximal effect.

Row | Compound | Potency | cell number change [%]
1 | CSc1nnc2c(n1)[nH]c1c(C)cccc12 | inactive | -19.5
2 | CC1CN(C(=O)COC(=O)c2cc(Cl)ccc2Cl)CC(C)O1 (centres undefined) | inactive | -5.44
3 | Cn1c(SCc2ccccc2Cl)nc2c1c(=O)[nH]c(=O)n2C | inactive | 3.04
4 | CCc1nn(CCCC(=O)N2CCN(c3cccc(C)c3C)CC2)c(=O)c2cc3occc3n12 | inactive | –
5 | O=C(Nc1nc2c(Cl)cccc2s1)c1ccc([N+](=O)[O-])o1 | 11.6 µM (active) | -16.1
6 | CN1C/C(=C\c2ccc(N3CCOCC3)cc2)C(=O)/C(=C/c2ccc(N3CCOCC3)cc2)C1 | 7.31 µM (active) | -12.7
7 | Cc1ccc(C(=O)Nc2ccc(C(=O)N3CCCCC3)cc2)o1 | inactive | –
8 | O=c1[nH]c2ccccc2nc1/C=C(\O)C(F)F | inactive | 13.5
9 | CC(=O)Nc1ccc(C(=O)/C=C/c2ccco2)cc1 | inactive | -0.499
10 | Brc1ccccc1OCCCN1CCCCCC1 | inactive | 5.41
11 | CC(C)CCNC(=O)CN(Cc1ccccc1)C(=O)CCC(=O)Nc1nccs1 | inactive | 2.61
12 | Cc1[nH]c(C)c(S(=O)(=O)Nc2ccc(OC(F)(F)F)cc2)c1C(=O)N1CCCCC1 | 4.11 µM (active) | -12.7
13 | CCOc1ccc(C(=O)Nc2ccccc2-c2ccccc2)cc1Cl | inactive | -2.51
14 | COc1ccc(N(C(=O)CNC(=O)c2cccs2)C(C(=O)NCC2CCCO2)c2ccccc2)c(OC)c1 (centres undefined) | inactive | 5.71
15 | CCOC(=O)C(NC(=O)CC)(Nc1ccc(S(N)(=O)=O)cc1)C(F)(F)F (centres undefined) | inactive | 9.23
16 | O=C1NC(c2ccc(Cl)cc2)Nc2ccccc21 (centres undefined) | inactive | -23.5
17 | Cc1ccc(/C=N/NC(=O)c2ccc(Br)o2)s1 | 3.66 µM (active) | -8.7
18 | CCOC(=O)C(NC(=O)c1ccc(F)cc1)(Nc1sc2c(c1C(N)=O)CCC2)C(F)(F)F (centres undefined) | inactive | -0.472
19 | Cc1cc(NS(=O)(=O)c2ccc(NC(=O)COc3ccc(Br)cc3)cc2)nc(C)n1 | 18.4 µM (active) | –
20 | Cc1nn(CC(=O)Nc2ccc(Cl)c(S(=O)(=O)N(C)C)c2)c(C)c1[N+](=O)[O-] | 0.58 µM (active) | -5.49
21 | N#Cc1ccc(COc2cccc3cccnc23)cc1 | inactive | -22.2
22 | CCC(C)NC(=O)C1c2ccccc2C(=O)N1Cc1cc(OC)ccc1OC (centres undefined) | inactive | 8.31
23 | COc1cccc(NC(=O)CC2C(=O)NC3CCCCC3N2C(=O)c2ccc(F)cc2)c1 (centres undefined) | inactive | 36.9
24 | CC(C)(C)C(=O)NCCN1C(=O)S/C(=C\c2ccc([N+](=O)[O-])cc2)C1=O | 11.6 µM (active) | -4.32
25 | O=C(COc1ccc(Cl)cc1)Nc1ccc(N2CCN(C(=O)c3ccco3)CC2)cc1 | inactive | -2.54

Row | Compound | Potency | cell number change [%]
26 | O=C(O)COc1c(-c2ccc(Cl)cc2)oc2ccccc2c1=O | inactive | 7.07
27 | CC1=CC(C)C2C(=O)N(c3ccccc3)NC(=O)C2C1 (centres undefined) | inactive | 6.7
28 | CCOc1ncccc1C(=O)OCC(=O)Nc1cc(S(=O)(=O)N(CC)CC)ccc1C | inactive | -5.2
29 | CCN1CCN(CCNC(=O)c2ccc(CS(=O)c3ccc(Cl)cc3)o2)CC1 (centres undefined) | inactive | –
30 | CCCN(CCC)Cc1c(C(=O)N/N=C/c2ccco2)nnn1-c1nonc1N | inactive | 1.25
31 | O=C(CN1CCc2ccccc21)NC(=O)NCc1ccco1 | 6.51 µM (active) | 0.297
32 | CC(C)CC(c1nnnn1C1CCCC1)N1CCN(C(=O)c2ccco2)CC1 (centres undefined) | inactive | -2.29
33 | NS(=O)(=O)c1cccc(NS(=O)(=O)c2ccc3ccccc3c2)c1 | inactive | -9.72
34 | O=C(c1ccc(N2CCN(C(=O)c3ccccc3Br)CC2)cc1)c1cccc(F)c1 | inactive | -10.8
35 | COc1ccccc1NC(=O)CCCNC(=O)Cn1cnc2sc(C)c(C)c2c1=O | inactive | 9.46
36 | COc1ccc(C(=O)OCCc2sc[n+](CC(=O)c3ccccc3)c2C)cc1 | inactive | 15.7
37 | O=C(NCCN1C(=O)S/C(=C\c2ccc(F)cc2)C1=O)c1cccc(S(=O)(=O)N2CCOCC2)c1 | 13 µM (active) | –
38 | Cc1cc(C)n2nc(C(=O)Nc3ccc(S(=O)(=O)N(C)C)cc3)nc2n1 | inactive | -26.7
39 | COc1ccc2nc(NC(=O)c3ccco3)sc2c1 | inactive | 9.21
40 | O=C(NCCO)C(=O)Nc1cc2c3c(c1)CCN3C(=O)CC2 | inactive | -29
41 | COC(=O)c1ccc(COc2cc([N+](=O)[O-])cc3cccnc23)o1 | inactive | 5.31
42 | Cc1ccc(C(=O)N/C(=C\c2cccs2)C(=O)NCc2cccnc2)cc1 | inactive | 10.4
43 | CCOc1ccc(NC(=O)CCS(=O)(=O)c2ccc(C)cc2)cc1 | inactive | 9.92
44 | CCOc1ccc(NC(=O)CN(C)C(=O)c2ccc(COc3ccccc3)o2)cc1OCC | inactive | 24.1
45 | O=C(Nc1cccc(S(=O)(=O)N2CCCCC2)c1)c1ccccn1 | inactive | 20.1
46 | COc1cccc(C2CCCN2Cc2nc(CC3CC3)no2)c1 (centres undefined) | inactive | -10.7
47 | O=C(OCc1cc(Cl)ccc1OC(F)F)c1cc(S(=O)(=O)O)ccc1O | 1.64 µM (active) | -6.52
48 | O=C(O)CC(C(=O)Nc1ccc(Cl)cc1Cl)C1CCCO1 (centres undefined) | inactive | 5.73
49 | CSC1=NCCN1C(=O)c1c(F)cccc1F | inactive | 10.5
50 | CSc1c(CC(=O)NCCCO)n(Cc2ccccc2)c2ccccc12 | inactive | -1.72

Row | Compound | Potency | cell number change [%]
51 | O=c1[nH]c(=O)n(Cc2ccc(Oc3ccccc3)cc2)cc1Br | 18.4 µM (active) | 18.3
52 | COc1cc(C(C)=O)ccc1COc1ccc(C(=O)OC(C)C(=O)NC(N)=O)cc1OC (centres undefined) | inactive | 7.94
53 | O=C(CN1CCN(c2ccccn2)CC1)Nc1ccccc1 | inactive | 6.43
54 | Cc1ccc(NC2CCCN(C(=O)c3ccoc3)C2)cc1C (centres undefined) | inactive | -11.9
55 | O=C(c1ccc(S(=O)(=O)Nc2cccc(C(F)(F)F)c2)cc1)N1CCC1 | inactive | 1.62
56 | COc1ccc(OC)c(NC2=NC3(CCCC3)N=C(N)N2)c1 | inactive | -7.97
57 | C=CC(C)N1C(=O)S/C(=C\c2ccc(N3CCOCC3)cc2C)C1=O (centres undefined) | 4.11 µM (active) | –
58 | COc1ccccc1N1CCN(C(=O)/C=C/c2cccc([N+](=O)[O-])c2)CC1 | inactive | 9.07
59 | Cn1c(=O)c2c(nc(CN3CCN(C(=O)c4ccco4)CC3)n2Cc2ccccc2)n(C)c1=O | inactive | –
60 | CC(=O)Nc1cc2cc(NS(=O)(=O)c3ccc(Cl)cc3)ccc2oc1=O | inactive | 9.39
61 | CC(=O)c1cccc(NC(=O)COC(=O)c2ccc(S(C)(=O)=O)c([N+](=O)[O-])c2)c1 | inactive | -10.3
62 | COC(=O)c1c(C)[nH]c(C(=O)CN2C(=O)NC3(CCOc4ccccc43)C2=O)c1C (centres undefined) | inactive | -21.7
63 | Cc1cc(C)c2c(N)c(C(=O)Nc3ccc(C)c(C)c3)sc2n1 | inactive | -1.35
64 | COc1ccc(-c2csc3ncnc(N4CCN(S(=O)(=O)c5ccc(Cl)s5)CC4)c23)cc1 | inactive | –
65 | N#Cc1ccccc1OCC(=O)NCC(c1ccc(F)cc1)N1CCOCC1 (centres undefined) | inactive | 17.7
66 | Cc1cccc(N2CCN(C(=O)C(Cc3ccccc3)NC(N)=O)CC2)c1C (centres undefined) | inactive | -3.7
67 | CC1(C)C(C=C(Cl)Cl)C1C(=O)N(Cc1ccc(Cl)cc1)C1CCS(=O)(=O)C1 (centres undefined) | 8.2 µM (active) | -12
68 | CC(C)CN=C(NS(=O)(=O)c1ccccc1)C(Cl)(Cl)Cl | 18.4 µM (active) | –
69 | COc1ccccc1NC(=O)C(=O)c1cn(CC(=O)N2CCCC2)c2ccccc12 | inactive | 8.26
70 | O=C(Nc1cc(Cl)ccc1-n1cncn1)c1ccc([N+](=O)[O-])o1 | inactive | 8.28
71 | O=C(O)CSc1nnc(-c2ccc(Cl)cc2Cl)n1-c1ccccc1 | inactive | 9.07
72 | Cc1ccc(C(=O)C2=C(O)C(=O)N(Cc3cccnc3)C2c2ccc(Br)cc2)o1 (centres undefined) | inactive | 4.99
73 | Cc1c(C(=O)N2CCN(CCc3ccccn3)CC2)oc2ccc(F)cc12 | inactive | 0.99
74 | CCO[C@@H]1OC(C(=O)N2CCN(Cc3ccc4c(c3)OCO4)CC2)=C[C@H](c2ccc3c(c2)OCO3)[C@H]1CCCO | inactive | –
75 | CSCC[C@H](NC(=O)COc1ccc(Cl)cc1)C(=O)N1CCC2(CC1)NCCc1[nH]cnc12 | inactive | –

Row | Compound | Potency | cell number change [%]
76 | O=C(CNC(=O)c1ccccc1)OCc1cccc(Br)c1 | inactive | -18.3
77 | CCC(=O)c1ccc(NC(C)=O)cc1O | inactive | -16.5
78 | O=C(NCc1ccncc1)NC1CCCCC1 | inactive | 5.51
79 | CCOC(=O)CSc1nc2c(c(=O)n1-c1ccc(OC)cc1)SCC2 | inactive | –
80 | O=C(O)c1ccc(-c2nnc(-c3ccccc3)o2)cc1 | inactive | 25.5
81 | CC(=O)c1cccc(OCC(=O)Nc2cc(S(=O)(=O)N3CCOCC3)ccc2N2CCCC2)c1 | inactive | -28.5
82 | CC(C)(C)NC(=O)COC(=O)c1ccc2c(c1)C(=O)N(Cc1ccco1)C2=O | inactive | -13.3
83 | COc1ccc(/C=C(\NC(=O)c2ccc(OC)cc2)C(=O)Nc2ccc(C(=O)O)cc2)cc1 | inactive | 11.1
84 | COc1ccc(-c2cc(C(=O)N3CCCCCC3)c3ccccc3n2)c(OC)c1 | inactive | –
85 | CCn1nc(NS(=O)(=O)c2ccc([N+](=O)[O-])cc2)c2cc3cccc(C)c3nc21 | 1.46 µM (active) | -19.5
86 | CN(C)CCCN(C(=O)c1ccc(S(=O)(=O)N2CCOCC2)cc1)c1nc2ccc(F)cc2s1 | inactive | 15.4
87 | CCN(CC)c1ccc(/C=C(\C#N)C(N)=O)cc1 | inactive | -5.93
88 | CC1(C)CC2(C)Nc3ccccc3N2C(=S)N1 (centres undefined) | inactive | -13.1
89 | COc1cc(C(C[N+](=O)[O-])c2c(C)[nH]c3ccccc23)ccc1O (centres undefined) | inactive | 20.5
90 | O=c1oc(-c2cccs2)nc2scc(-c3cccs3)c12 | 14.6 µM (active) | -10.7
91 | N#Cc1ccc(C[C@@H](NS(=O)(=O)c2ccc(C(=O)O)cc2)C(=O)O)cc1 | inactive | 17.7
92 | Cc1cc(C)c(S(=O)(=O)N(C)c2ccccc2)c(C)c1 | inactive | -0.745
93 | O=c1c2cnn(-c3ccccc3)c2ncn1Cc1ccco1 | 32.6 µM (active) | 1.65
94 | COc1cccc(-c2cc(C(=O)Nc3cccnc3)c3ccccc3n2)c1 | 8.2 µM (active) | –
95 | CCc1cc(=O)oc2cc(C)cc(OCC(=O)NCCCn3ccnc3)c12 | inactive | 8.87
96 | CCSc1nsc(NC(=O)Nc2ccc(F)cc2F)n1 | inactive | –
97 | COc1ccccc1/C=C/C1C(C(=O)OCC(C)C)=C(C)N=C2SCCC(=O)N21 (centres undefined) | inactive | 9.42
